# Only some compounds are listed: those with a hit (about 1.2% of all), similar ones and a draw of the others.
# PfHsp40 rescue = rescue of yeast from PfHsp40 toxicity, primary screen, S. cerevisiae, ATP luminescence. 340,000 tested, 0.68% active. S. cerevisiae expressing PfHsp40, growth rescue. growth rescue, % at 12.5 µM; in the data active = growth rescue above about 28%, passing the limit was not always enough;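 also: yeast W303a lacking pdr1 and pdr3 grown in galactose medium; growth measured after three days at 30 °C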
# RN4220 kill = growth inhibition of S. aureus RN4220, primary screen, OD600; 16 h; inhibition, % (concentration not given with the values); 330,000 tested, 0.33% active; AID 1259311, 2017; in the data active = inhibition above about 85%
# PrP 5UTR inh = inhibition of PrP 5' UTR reporter expression | 340,000 tested, 0.35% active | inhibition, % (no concentration beside the values) | AID 488862, 2010 | cell-based PrP 5' UTR mRNA reporter, plate reader; in the data active = inhibition above about 52%
# TcdB GH inh = TcdB glycohydrolase inhibitors, primary screen, biochemical, single point, plate reader. Toxin B (Clostridioides difficile), P18177. TcdB glycohydrolase enzymatic assay. inhibition, % at 9.99 µM. 350,000 tested, 0.24% active; in the data active = inhibition above about 10%
# ugtP null kill = growth inhibition of ugtP-null S. aureus, primary screen, RN4220 ugtP deletion, OD600; 16 h; AID 1259309, 2017; 330,000 tested, 0.54% active; growth inhibition, % (concentration not given with the values); in the data active = growth inhibition above about 68%
# Hits are given with their value; n = inactive; x = no result shown.
SMILES,PfHsp40 rescue,RN4220 kill,PrP 5UTR inh,TcdB GH inh,ugtP null kill
COCCNc1cc(N)c([N+](=O)[O-])cc1[N+](=O)[O-],n,n,n,11,n
CC(=O)Oc1ccccc1C(=O)C=Cc1cccc([N+](=O)[O-])c1,127.6,n,n,n,n
C[C@H]1CN([C@@H](C)CO)C(=O)c2cc(NC(=O)Nc3ccc4c(c3)OCO4)ccc2O[C@H]1CN(C)S(C)(=O)=O,x,x,x,n,x
CCn1c(C)nc2cc(C(=O)NN=Cc3ccc(O)cc3)ccc21,x,n,x,x,n
CC(C)[C@H]1C=C(C(=O)O)O[C@@H](OCCCCO)C1,56,x,n,n,x
COc1cc(OC)c([C@H]2C=C(C)[C@H]3C[C@@H]2C3(C)C)c(OC)c1,n,n,n,n,94
Cc1ccccc1-c1ccc([C@@H]2[C@@H](CO)N3CCCCN(C(=O)CN4CCOCC4)C[C@@H]23)cc1,x,x,x,n,x
COc1ccc2nc(NC(=O)c3ccc([N+](=O)[O-])o3)sc2c1,n,n,n,n,100
C[C@@H]1CN([C@@H](C)CO)S(=O)(=O)c2ccc(Br)cc2O[C@H]1CN(C)Cc1ccccc1,x,x,x,n,x
CC(C)(C)N1C(CC(=O)O)c2cc(C(F)(F)F)ccc2S1(=O)=O (stereo not drawn),x,n,x,x,n
COC(=O)C[C@H]1C=C[C@H](NS(=O)(=O)c2ccccc2F)[C@@H](CO)O1,x,x,x,n,x
O=C(C[C@H]1C[C@@H]2c3cc(NC(=O)c4ccc5c(c4)OCO5)ccc3O[C@@H]2[C@@H](CO)O1)NCc1cccc(F)c1,x,x,x,20,x
Cc1cccc(OCC(=O)NCC(=O)NN=Cc2ccc([N+](=O)[O-])cc2)c1,x,n,x,x,n
CCOC(=O)N1CCN(C(=S)NC(=O)c2ccc(F)c(F)c2)CC1,n,n,n,11,n
CCC(=O)Nc1ccc2c(c1)C(=O)N(C)C[C@H](OC)[C@@H](C)CN(C(=O)NC(C)C)[C@@H](C)CO2,x,x,x,n,x
c1ccc2nc3c(ccc4ccccc43)cc2c1,n,n,n,n,n
CCNC(=O)[C@H]1[C@H](CO)[C@H]2Cn3c(ccc(-c4ccc(F)cc4)c3=O)[C@H]2N1C(=O)Cc1cccnc1,x,x,x,n,x
O=S1(=O)CC(N2CCCC2)CN1C1CCCCC1 (stereo not drawn),x,x,x,n,x
CN(CC(=O)Nc1ccc(Cl)c(C(F)(F)F)c1)CC(=O)NC1CCCCC1,n,n,n,x,n
O=C(O)c1cccc2c1C(=O)c1ccc(Cl)cc1S2(=O)=O,n,x,n,n,x
COCC#Cc1ccc2c(c1)O[C@H](CN(C)C(=O)CC1CC1)[C@@H](C)CN([C@H](C)CO)S2(=O)=O,x,x,x,12,x
O=c1oc2c(O)c(O)cc3c(=O)oc4c(O)c(O)cc1c4c23,151.6,x,n,x,x
Cc1ccc(CSc2nc3ccsc3c(=O)n2Cc2ccccn2)cc1,n,n,n,x,87
O=C(NCc1ccccc1)C1=C[C@@H](C2CC2)C[C@@H](OCc2ccc(CO)cc2)O1,54.5,x,n,n,x
C[C@@H]1CN([C@@H](C)CO)C(=O)c2cccc(NC(=O)c3ccncc3)c2O[C@@H]1CN(C)C,x,x,x,n,x
SMILES,PfHsp40 rescue,RN4220 kill,PrP 5UTR inh,TcdB GH inh,ugtP null kill
COc1ccc(C(NC(=O)CC(C)C)c2c(O)ccc3ccccc23)cc1 (stereo not drawn),33,n,n,n,n
O=C1CSC(=Nc2ccc(O)cc2)N1,n,n,n,15,n
O=C1OC(CN(Cc2ccccc2)Cc2ccccc2)CN1N=Cc1ccc([N+](=O)[O-])o1 (stereo not drawn),n,n,n,n,100
COc1ccc(OC)c(CNc2ccc(F)c(Cl)c2)c1,38,n,n,n,n
O=S(=O)(N[C@@H]1CC[C@@H](CCn2cc(C3CC3)nn2)O[C@H]1CO)c1ccc(F)cc1,x,x,x,n,x
C[C@H](CO)N1C[C@H](C)[C@H](CN(C)Cc2ccc3c(c2)OCO3)Oc2c(NC(=O)Nc3ccccc3)cccc2C1=O,x,x,x,n,x
CC(=O)NN=C(C)c1ccc2c(c1)OCCO2,x,n,x,x,n
COc1ccc(C(=O)NC(C(=O)NCc2ccccc2OC)C(C)C)cc1 (stereo not drawn),n,n,n,15,n
O=C(O)c1cccc2c1-c1ccc(Cl)cc1C2,44.3,n,n,n,n
Cc1nc2c(Cl)cc(Cl)cc2[nH]1,33,n,n,x,n
CCCc1cc(-c2n[nH]c(C(=O)OCC)c2-c2cscn2)c(O)cc1O,n,n,n,21.5,n
COc1ccc(OC)c(C=NNC(=O)CC(=O)NCc2ccccc2)c1,x,n,x,x,n
CSc1cccc(NC(=O)CCc2ccccc2)c1,n,n,n,11,n
O=C(NCc1cccnc1)c1cc(C2CCCCN2S(=O)(=O)c2cccc3cccnc23)on1 (stereo not drawn),x,x,x,10.1,x
CC(=O)c1sc2c(c1OC(=O)c1ccc(Cl)cc1)c(=O)n(-c1ccccc1)c(=S)n2-c1ccccc1,n,x,n,n,x
COc1cc(/C=C/C(=O)OCC(=O)NC(=O)NC(C)C)ccc1OCC#N,n,n,n,x,n
C[C@H]1CN([C@@H](C)CO)C(=O)Cc2cc(NC(=O)NC3CCCCC3)ccc2O[C@H]1CN(C)Cc1ccc2c(c1)OCO2,x,x,x,n,x
CC(C)Cc1[nH]c(=O)c(C#N)c2c1CCC2,n,n,n,50,n
COc1ccc2c(c1)N(C)/C(=C/c1cccc[n+]1C)S2,n,n,n,n,89.6
NC(=O)c1ccc(NC(=O)CSc2nnc(C3CC3)n2C2CC2)cc1,n,n,n,12,n
O=C(COC(=O)c1ccc([N+](=O)[O-])o1)NC1CCCCC1,213,n,n,n,n
COc1ccc(-c2cc(CS(=O)(=O)c3ccccc3)on2)cc1,n,n,n,n,n
CCc1cc(-c2n[nH]c(C)c2-c2nc3ccccc3s2)c(O)cc1OCC(=O)NN,n,n,n,n,n
Cc1ccc2cc(CN(Cc3ccco3)C(=O)c3cccs3)c(=O)[nH]c2c1,42,n,n,x,n
CCCC#Cc1cnc2c(c1)C(=O)N([C@@H](C)CO)C[C@H](C)[C@H](CN(C)C(=O)Cc1cccnc1)O2,x,x,x,n,x
SMILES,PfHsp40 rescue,RN4220 kill,PrP 5UTR inh,TcdB GH inh,ugtP null kill
COc1ccc(NS(=O)(=O)c2ccc(O)c(NC(=O)c3cc4c(C)nn(-c5ccc(F)cc5)c4s3)c2)cc1,n,n,n,x,84
CCOc1ccc(C=NNc2ccc(S(=O)(=O)Nc3ccccc3C(=O)O)cc2[N+](=O)[O-])cc1,n,n,n,n,91.2
O=C(C[C@@H]1C[C@H]2c3cc(NC(=O)Nc4ccccc4)ccc3O[C@H]2[C@H](CO)O1)NCc1ccccc1,x,x,x,12,x
CCCCc1nc(NCCO)c(C#N)c2c1CCCC2,n,n,n,n,n
Cc1ccc(C(=O)NNC(=S)NC(=O)COc2ccccc2)cc1,n,88,n,n,92
Cc1occc(=O)c1OC(=O)Nc1ccc(Cl)c(Cl)c1,n,99,n,n,99
CCn1c(C)nc2cc(C(=O)N/N=C/c3ccc(O)cc3)ccc21,n,x,n,14,x
Cc1ccccc1C=NNC(=O)Cc1ccc(Cl)cc1,x,n,x,x,n
O=C(COC(=O)c1ccc([N+](=O)[O-])o1)Nc1cccc2ccccc12,80,n,n,n,n
COc1cc(C=NN2C(=O)C3C4C=CC(CC4)C3C2=O)ccc1O (stereo not drawn),x,n,x,x,n
Oc1ccc(NC(=S)N=Nc2c(O)[nH]c3ccc(Br)cc23)cc1,n,n,n,n,n

# Compound activity as filed in PubChem BioAssay.
